Among the data in PubChem BioAssay AID1159580 (chemical genetic matrix, 2015) are normalized growth values, retold here.

The nature of this assay: chemical genetic growth profiling, strain panel (AID 1159580).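 Also: tested at 20 µM; growth read once vehicle control cultures reached saturation at 30 °C; 1 = growth at the plate median or of vehicle wells; lower values mean less growth of the strain.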 The following applies: S. cerevisiae deletion strains, growth OD.

In all, about 5,500 compounds went through this assay and about 2,000 (36%) were called active. Inconclusive results (about 18%) are left out. Some of the results follow. Values without a mark were called inactive. Rule as the data show it: active = normalized growth mostly below about 0.91 (no sharp cut-off); inconclusive = no clear call, values can overlap the other calls; inactive = mostly above about 0.92.

Turning to `c1ccc(CCCN2CCN(CCOC(c3ccccc3)c3ccccc3)CC2)cc1`, the normalized growth was 0.977 (locus YAL013W, strain DEP1, stronger effect = lower value); 0.967 (locus YAL040C, strain CLN3, stronger effect = lower value); 0.932 (active) (locus YCL061C, strain MRC1 (second series), stronger effect = lower value); 0.941 (locus YDR363W, strain ESC2, stronger effect = lower value); 0.998 (locus YER002W, strain NOP16, stronger effect = lower value); 0.93 (locus YJR075W, strain HOC1, stronger effect = lower value). For the same compound, the normalized growth runs as follows: (locus YMR263W, strain SAP30, stronger effect = lower value) 0.992; (locus YNL175C, strain NOP13, stronger effect = lower value) 0.996; (locus YNL197C, strain WHI3, stronger effect = lower value) 0.991; (locus YNL224C, strain SQS1, stronger effect = lower value) 1.02; (locus YOR083W, strain WHI5 (second series), stronger effect = lower value) 0.881; (locus YPL055C, strain LGE1, stronger effect = lower value) 0.95.
